Compound activity: PubChem BioAssay, several laboratories
RecA intein inh = Mtb RecA intein splicing inhibitors, primary screen, biochemical, fluorescence, HTS; Protein RecA (Mycobacterium tuberculosis (strain ATCC 25618 / H37Rv)), P9WHJ3; cell-free RecA intein splicing; inhibition, % (concentration not given with the values); 0.75% of 290,000 active; AID 2221, 2009; in the data active means inhibition above about 30%;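 further: 0% = vehicle wells and 100% = reference inhibitor control wells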
FBA Mtb inh = Mtb FBA enzyme inhibitors, primary screen, biochemical, fluorescence, strain H37Rv; Fructose-bisphosphate aldolase (Mycobacterium tuberculosis (strain ATCC 25618 / H37Rv)), …; purified M. tuberculosis FBA, fluorescence read-out; inhibition, % at 1 µM; 2.3% of 360,000 active; in the data active means inhibition above about 27%;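 further: 0% = vehicle and 100% = reference inhibitor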
Target sequence (P9WQA3 whole entry, looked up): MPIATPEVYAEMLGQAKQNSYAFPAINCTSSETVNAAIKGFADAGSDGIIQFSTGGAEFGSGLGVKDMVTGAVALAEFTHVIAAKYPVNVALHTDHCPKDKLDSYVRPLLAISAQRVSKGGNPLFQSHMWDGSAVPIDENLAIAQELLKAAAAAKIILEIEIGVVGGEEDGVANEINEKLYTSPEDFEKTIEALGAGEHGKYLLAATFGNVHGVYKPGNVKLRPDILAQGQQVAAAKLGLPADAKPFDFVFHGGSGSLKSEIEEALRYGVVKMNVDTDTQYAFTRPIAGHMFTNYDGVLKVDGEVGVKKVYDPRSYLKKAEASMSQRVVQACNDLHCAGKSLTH
VHR inh abs = VHR1 phosphatase inhibitors, primary screen, biochemical, absorbance, uHTS; 0.52% of 290,000 active; recombinant VHR phosphatase, pNPP absorbance; inhibition, % at 13.3 µM; in the data active means inhibition above about 50%
Target sequence (P51452 whole entry, looked up): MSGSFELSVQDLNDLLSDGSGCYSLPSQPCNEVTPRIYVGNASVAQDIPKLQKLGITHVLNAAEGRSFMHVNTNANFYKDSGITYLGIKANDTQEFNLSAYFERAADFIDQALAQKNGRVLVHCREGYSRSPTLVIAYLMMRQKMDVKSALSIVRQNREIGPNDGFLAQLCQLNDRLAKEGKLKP
CCHFV vOTU inh = CCHFV vOTU protease inhibitors, primary screen, biochemical, Pep-AMC substrate, fluorescence; inhibition, % at 11.5 µM; AID 651958, 2012; 0.55% of 370,000 active; further: 0% = vehicle wells with enzyme and 100% = no enzyme wells
GDH-TPI counter = GDH-TPI coupling enzyme inhibitors, primary screen, artefact control for M. tuberculosis FBA inhibitor project, biochemical, absorbance, full deck; GDH-TPI coupled enzyme counterscreen, NADH absorbance; inhibition, % at 4.8 µM; 1.2% of 360,000 active;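 further: 0% = DMSO wells and 100% = wells lacking the enzyme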
3CLpro inhibitor = SARS-CoV 3CLpro protease inhibitors, primary screen, biochemical, quenched FRET | Replicase polyprotein 1ab (Severe acute respiratory syndrome coronavirus), P0C6X7 | recombinant SARS-CoV 3CLpro, quenched FRET peptide cleavage | inhibition, % at 6 µM | 0.14% of 290,000 active; in the data active means inhibition above about 12%
* marks the source's active call; other numbers are inactive results; nt = no result given; + = active, no number. This is a sample that favours compounds with a hit; in the whole collection about 4.7% have one here. Unless noted, no stated cut-off is given here; in the data, active means inhibition above about 30%; inactive means the rest.

SMILES	RecA intein inh	FBA Mtb inh	VHR inh abs	CCHFV vOTU inh	GDH-TPI counter	3CLpro inhibitor
Oc1[nH]c2ccc(Br)cc2c1N=NC(=S)NCC1CCCO1 (stereo unspecified)	19	-8	9	0	36*	2
CSc1nnc(-c2ccc(S(=O)(=O)N3CCCCC3)cc2)o1	nt	8	5	3	2	-8
CCC(=O)Oc1ccc2c(c1)OC1(OC(C)=O)OC(C)CC1=C2C (stereo unspecified)	-48	+	-1	-403	21	0
O=C(N/N=C/c1cc2cc3c(cc2nc1Cl)OCO3)c1ccncc1	-3	-1	-5	-8	69*	-5
CCN(CC)c1ccc(S(=O)(=O)N2CCOCC2)cc1NC(=O)CSc1nncs1	-7	-2	nt	nt	6	nt
COc1cc2[nH]c(=S)nc(NC3CCCCCC3)c2cc1OC	11	1	16	-3	5	1
c1ccc(N=Nc2ccc(C3=NCCO3)cc2)cc1	nt	-1	nt	12	36*	nt
CN(C)CCCNS(=O)(=O)c1ccc(-n2nnc3ccccc32)c([N+](=O)[O-])c1	-4	1	58*	7	-2	3
CC(C)Oc1ccc(F)cc1-c1cc(C(=O)NCc2ccc(F)cc2)[nH]n1	nt	-3	nt	19	3	nt
Cc1ccc(C)c(-n2nnnc2Sc2nnnn2-c2ccccc2)c1	71*	5	nt	5	-2	-3
CC(=O)N1CCN(C2=NC(=O)/C(=C/c3ccc(OS(=O)(=O)c4ccccc4)cc3)S2)CC1	-1	0	24	8	31*	-3
CCOc1ccc(OCC)c(NS(=O)(=O)c2cn(C)cn2)c1	-3	0	18	5	-7	1
O=c1oc2cc(Oc3ccc(C(F)(F)F)cc3[N+](=O)[O-])ccc2c2c1CCC2	-4	11	26	-7	7	5
CC1(C)Cc2c(C#N)c(N3CCN(C(=O)c4ccco4)CC3)nc(Cc3ccccc3)c2CO1	23	2	24	3	7	2
COc1ccccc1COc1ccc2c(C)c(CCC(=O)O)c(=O)oc2c1C	4	16	24	-11	3	12
CCOC(=O)c1[nH]c2ccc(Br)cc2c1NC(=O)CCN1CCCCC1	nt	nt	8	nt	nt	-2
CCc1ccc(NC2=CC(=O)CC(C)(C)C2)cc1	1	5	24	2	13	1
CC(=O)Oc1cc2oc(=O)cc(C)c2cc1Cl	-79	+	25	-377	11	5
Cn1c(C(=O)NC2CCCCC2)cc2c(=O)n3ccccc3nc21	-405	114*	-9	-128	12	10
O=C1N2CCc3ccccc3C2CS(=O)(=O)N1CCc1ccccc1 (stereo unspecified)	nt	nt	nt	0	nt	nt
COc1ccc2cc(C(=O)N3CCc4ccccc43)[nH]c2c1	1	1	53*	-8	22	-5
O=C(/C(=C/c1ccc(Cl)cc1)c1nc2ccccc2[nH]1)c1ccccc1	0	-1	9	-3	17	2
CC(=O)/C(N=Nc1ccc(C(=O)O)cc1[N+](=O)[O-])=C(\C)O	3	-2	11	12	69*	8
CCC(=O)N1Cc2cc(C(=O)Nc3nccs3)nc(-c3cccc(-c4ccccc4OC)c3)c2[C@@H]1CCO	nt	nt	nt	-1	nt	nt
Cc1ccc(N/C(N)=N/c2nc(CSc3nnc(N)s3)cc(=O)[nH]2)cc1	0	2	53*	-2	-5	2
SMILES	RecA intein inh	FBA Mtb inh	VHR inh abs	CCHFV vOTU inh	GDH-TPI counter	3CLpro inhibitor
CCOC(=O)Cc1csc(NC(=S)NC(=O)c2ccccc2C)n1	7	-2	53*	12	10	3
COc1cc(/C=N/NC(=O)c2nnn(-c3nonc3N)c2C(C)C)ccc1O	-3	-3	-3	12	32*	0
CCN(c1ccc(C)cc1)S(=O)(=O)c1nnc(NC(=O)c2ccco2)s1	-1	5	-10	18	41*	5
CCc1ccc(CNC(=O)Cc2ccc(NC(=O)C3=C(C)OCCS3)cc2)cc1	1	1	51*	14	-4	-2
CC(=O)Nc1ccc(/C=N/Nc2nc3ccccc3[nH]2)cc1	nt	-5	-4	17	38*	-1
Cc1ccnc(NC(=O)c2ccc(S(=O)(=O)N3CCC(C)CC3)cc2)c1	-3	1	nt	2	10	nt
Cc1ccc(/C=N/N=C2/NC(=O)C(CC(=O)Nc3ccc(Cl)cc3)S2)o1 (stereo unspecified)	0	-1	36	0	41*	-2
O=C(N/N=C/c1ccc(N2CCOCC2)cc1)c1cccs1	1	-3	22	10	32*	-1
CCc1cc(=O)oc2cc(OCC(=O)N3CCC(C(N)=O)CC3)ccc12	0	23	17	-10	12	5
CCOC(=O)c1cc2ccc(OC)cc2oc1=O	-5	+	16	-219	43*	0
O=c1[nH][nH]c2c1[C@H](c1ccc(F)cc1)O[C@H](C1CCCCC1)C2	nt	nt	nt	4	nt	nt
Cn1nc(-c2ccccc2)c2ncc(C(F)(F)F)cc21	1	28*	26	nt	6	-6
COc1cc(NC(=O)C2CCCN(S(=O)(=O)c3ccc(C)c(C)c3)C2)cc(OC)c1 (stereo unspecified)	nt	nt	nt	-1	nt	nt
CCN1C(C#N)=C(C#N)N=C(C)CC1(C)C	-8	0	53*	-2	5	-2
Cn1nnnc1SCC(=O)Nc1ccc(C(=O)N2CCN(Cc3ccccc3F)CC2)cc1	nt	-1	nt	-14	-2	nt
CS(=O)(=O)N1CCN(c2ccc([N+](=O)[O-])c(NCc3ccc(Cl)cc3)c2)CC1	2	-8	90*	-7	9	1
Cc1cccc2c1ncc1c(=O)n(-c3ccccc3)[nH]c12	-2	-4	57*	20	7	0
O=C(O)c1ccc(/C=N/Nc2ccc(C(F)(F)F)cn2)cc1	-3	0	2	19	38*	8
COc1ccc(C2CC(C(C)(C)C)=NN2c2ccc(S(N)(=O)=O)cc2)cc1 (stereo unspecified)	nt	-1	nt	18	12	nt
Cc1ccc(NC(=O)Cn2ncc3c([nH]c4ccccc43)c2=O)cc1Cl	0	2	58*	17	4	0
COCC(=O)N1CCC(Oc2ccc(C(=O)NC(C)c3csc(C)n3)cc2)CC1 (stereo unspecified)	-2	-2	28	7	-6	1
COc1ccc(C(=O)c2cnc(/N=C/N(C)C)s2)cc1	-6	2	-4	-2	33*	1
Cc1cc(C)c(S(=O)(=O)/N=C2/C=C(Sc3ncn[nH]3)C(=O)c3ccccc32)cc1C	nt	-2	67	118*	7	5
Cc1cccc(NC(=O)c2ccc3[nH]c(=O)c(=O)[nH]c3c2)n1	3	6	-4	10	32*	-5
Cc1cc(=O)c2c(=O)[nH][nH]c2[nH]1	nt	6	nt	5	12	nt
Cc1ccc(S(=O)(=O)N2C[C@H]3C(=O)C[C@@H](c4ccccc4)N(S(=O)(=O)c4ccccc4[N+](=O)[O-])[C@H]3C[C@H]2c2ccccc2)cc1	nt	-2	nt	1	nt	nt
Cc1c(C(=O)NC2CCOC2)oc2c(F)cccc12 (stereo unspecified)	1	-1	53*	-11	2	-5
